The AC50 is the concentration at which the activity in the assay is half-maximal. What is called inhibition is the relative decrease from the control value, in per cent.

Several values for one entry are separate records, joined by “and”; a condition that tells them apart may be missing. Identical values can stand only once. Results filed as inconclusive are left out. Activity calls are given as the source filed them. Unless noted, cut-off not given; nearly all actives show AC50 up to about 23 µM.

Experiment [1] can be described thus: growth inhibition of DIPG glioma cells, dose response, cell-based, SU-DIPG-XIII, MIPE5.0, CellTiter-Glo, qHTS (AID 1347064).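 On AC50: cells exposed to compound for 48 hours before the viability read.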 To be noted: SU-DIPG-XIII viability, CellTiter-Glo ATP luminescence. On the technique in general: ATP-based viability assays read luminescence as a measure of living cells.
Experiment [2] is described as follows: inhibitors of Cryptococcus chitosan production, flow cytometry, Cibacron Brilliant Red staining (AID 1347148; call rule not given here;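 further: compound exposure lasted three days at 37 degrees C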). To be noted: Cryptococcus neoformans chitosan, stronger effect = lower value; at 10 µM unless noted.
Experiment [3] in a line: protection against mutant huntingtin cytotoxicity, PC12 cells, LDH release (AID 1610). The following applies: PC12 mutant huntingtin toxicity, final LDH at 4 uM, stronger effect = lower value. On the technique in general: LDH in the medium is a marker of cell lysis.
In experiment [4] the target is ATP-dependent translocase ABCB1 (Homo sapiens) (UniProt P08183). In words: MDR1 (ABCB1) efflux transporter inhibition, cell-based (AID 377; in the data active means fluorescence slope change above about 50%). The following applies: MDR1-expressing cells, fluorescent substrate accumulation slope; stronger effect = higher value; concentration not given here.
ATP-dependent translocase ABCB1 (Homo sapiens), sequence (P08183 whole entry, looked up): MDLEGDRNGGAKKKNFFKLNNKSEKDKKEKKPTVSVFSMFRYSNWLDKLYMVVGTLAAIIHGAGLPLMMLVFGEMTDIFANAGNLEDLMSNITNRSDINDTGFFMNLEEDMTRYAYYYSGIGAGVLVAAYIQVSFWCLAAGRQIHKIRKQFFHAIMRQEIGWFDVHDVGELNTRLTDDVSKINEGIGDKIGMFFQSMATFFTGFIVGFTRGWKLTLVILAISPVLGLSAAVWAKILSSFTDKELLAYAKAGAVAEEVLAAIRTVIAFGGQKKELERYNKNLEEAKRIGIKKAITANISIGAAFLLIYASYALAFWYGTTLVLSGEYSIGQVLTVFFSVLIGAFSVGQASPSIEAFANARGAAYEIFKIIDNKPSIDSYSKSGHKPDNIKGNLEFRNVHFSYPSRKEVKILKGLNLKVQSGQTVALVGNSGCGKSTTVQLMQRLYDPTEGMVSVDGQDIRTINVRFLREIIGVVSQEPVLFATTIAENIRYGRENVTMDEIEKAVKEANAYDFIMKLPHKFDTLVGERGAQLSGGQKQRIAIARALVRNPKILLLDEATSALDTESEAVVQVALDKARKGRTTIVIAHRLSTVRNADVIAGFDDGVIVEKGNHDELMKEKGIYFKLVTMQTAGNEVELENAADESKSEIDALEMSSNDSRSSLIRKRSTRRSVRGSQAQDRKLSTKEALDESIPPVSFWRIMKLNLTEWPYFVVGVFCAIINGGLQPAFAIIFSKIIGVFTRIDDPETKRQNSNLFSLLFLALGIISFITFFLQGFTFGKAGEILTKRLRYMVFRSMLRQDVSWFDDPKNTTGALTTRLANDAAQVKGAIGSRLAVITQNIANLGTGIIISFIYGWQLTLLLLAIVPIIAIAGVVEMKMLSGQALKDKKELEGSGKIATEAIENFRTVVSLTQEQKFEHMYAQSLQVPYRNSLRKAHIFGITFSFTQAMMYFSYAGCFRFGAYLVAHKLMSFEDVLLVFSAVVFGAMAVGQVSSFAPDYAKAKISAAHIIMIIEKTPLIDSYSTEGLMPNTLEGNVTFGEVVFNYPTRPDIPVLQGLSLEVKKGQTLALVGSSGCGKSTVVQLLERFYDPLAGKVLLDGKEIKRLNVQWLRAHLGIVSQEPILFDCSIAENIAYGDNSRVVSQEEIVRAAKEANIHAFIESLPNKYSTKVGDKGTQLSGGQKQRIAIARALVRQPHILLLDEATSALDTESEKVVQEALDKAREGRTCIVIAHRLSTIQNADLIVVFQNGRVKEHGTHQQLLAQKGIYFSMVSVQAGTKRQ
Experiment [5] can be described thus: HD-MB03 medulloblastoma cell growth inhibition, synergistic combos for chromothripsis tumors, BGB or cisplatin IC20 combos (AID 1671455; in the data active means inhibition above about 83%;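 further: 0% = vehicle DMSO and 100% = high DMSO as cytotoxic control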). To be noted: HD-MB03 medulloblastoma cells, stronger effect = higher value.
A short description of experiment [6]: UWB1.289 ovarian carcinoma cell growth inhibition, synergistic combos for chromothripsis tumors, BGB or cisplatin combos (AID 1671456; in the data active means inhibition above about 80%;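 further: cells exposed to compound for four days; 0% = vehicle DMSO and 100% = killing by high DMSO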). To be noted: UWB1.289 ovarian carcinoma cells, stronger effect = higher value.
Experiment [7] in a line: LFS_MB_2R medulloblastoma cell growth inhibition, synergistic combos for chromothripsis tumors, cisplatin combos (AID 1671457; in the data active means inhibition above about 80%;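 further: cells exposed to compound for four days before readout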). To be noted: LFS_MB_2R medulloblastoma cells, stronger effect = higher value.
Experiment [8] is described as follows: UWB1.289_BRCA1 ovarian cancer growth, cell-based, BGB or cisplatin combinations (AID 1671459; in the data active means inhibition above about 80%). To be noted: UWB1.289 BRCA1 ovarian carcinoma, drug combinations, stronger effect = higher value.
Experiment [9] in a line: human astrocyte viability loss, single and combined drugs, cytotoxicity control for chromothriptic childhood tumor combination screen, cell-based, BGB or cisplatin IC20 combos (AID 1671460; in the data active means inhibition above about 80%;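 further: cells exposed to compounds for 96 hours before viability readout; 0% = vehicle and 100% = killing control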). To be noted: Human astrocytes, drug combinations, stronger effect = higher value.
Experiment [10] in a line: modifiers of HSF1 nuclear foci, imaging, Selleck Cancer Library (AID 1347162; in the data active means plate-normalised HSF1 focus index below about 0.46). The following applies: human cells, at 10 µM; SSMD: measured here: HSF1 foci SSMD mean; cell count: measured here: cell number; plate-normalised HSF1 focus index: stronger effect = lower value.
Where [11] appears, read: measured here: combo with BGB at IC20, at 0.5 µM.
Where [12] appears, read: measured here: combo with cisplatin at IC20, at 0.5 µM.
Setting [13] is: measured here: inhibition with BGB combination, at 0.05 µM.
Where [14] appears, read: measured here: inhibition with cisplatin combination, at 0.05 µM.
The mark [15] stands for this setting: measured here: combination with cisplatin, at 0.5 µM.
Setting [16] is: measured here: combination with cisplatin, at 5 µM.
[17] abbreviates: BGB combination, concentration series, at 5 µM.
Setting [18] is: cisplatin combination, concentration series, at 5 µM.
Setting [19] is: measured here: combo with BGB IC20, at 0.5 µM.
Where [20] appears, read: measured here: combo with cisplatin IC20, at 0.5 µM.

In the case of `NC(=O)c1cccc(N)c1`, the compound was classed as inactive in [1]. Moreover, the fold fluorescence in [2] was 5.59 [at 367.2 µM] (inactive).

For `O=C1C=CC(=C(c2ccc(O)cc2)c2ccc(O)cc2)C=C1`, the normalised LDH release in experiment [3] came out at 0.611.

For the compound `CCCC(=O)Nc1ncnc2c1ncn2[C@@H]1O[C@@H]2COP(=O)(O)O[C@H]2[C@H]1OC(=O)CCC`, in experiment [2], the fold fluorescence was 10.2 [at 101.8 µM] (inactive).

`O=C(O)c1cc([N+](=O)[O-])ccc1NCCCc1ccccc1`: in experiment [2], the fold fluorescence was 4.56 [at 166.5 µM] (inactive).

With `C[C@@]12C(=O)OC(=O)[C@]1(C)[C@H]1CC[C@@H]2O1`, the AC50 in experiment [1] is 2.95 µM (active).

Consider `CC(=O)c1c(O)c(C)c(O)c2c1OC1=CC(=O)C(C(C)=O)C(=O)C12C` (stereo not given), for which the normalised LDH release in [3] came out at 1.02.

`CC(CCc1ccc(O)cc1)NCCc1ccc(O)c(O)c1` (stereo not given): the fluorescence slope change in experiment [4] was 19.4% (inactive).

`COc1c2ccoc2nc2c(OC)c(OCC(O)C(C)(C)O)ccc12` (stereo not given): in [4], the fluorescence slope change is 3.7% (inactive).

With `COc1ccc([C@@H]2CC(=O)c3c(O)cc(O[C@@H]4O[C@H](CO[C@@H]5O[C@@H](C)[C@H](O)[C@@H](O)[C@H]5O)[C@@H](O)[C@H](O)[C@H]4O)cc3O2)cc1O`, the compound was classed as inactive in experiment [1].

On to `C[C@H]1C[C@H]2[C@@H]3CCC4=CC(=O)C=C[C@]4(C)[C@@]3(F)[C@@H](O)C[C@]2(C)[C@@]1(O)C(=O)CO`, for which the fluorescence slope change in [4] was 18% (inactive).

For the compound `CC(C)(O)CC[C@@H](O)[C@](C)(O)[C@H]1CC[C@@]2(O)C3=CC(=O)[C@@H]4C[C@@H](O)[C@@H](O)C[C@]4(C)[C@H]3CC[C@]12C`, the compound was classed as inactive in experiment [1].

As for `COc1ccc(-c2cc(=O)c3c(O)cc(O[C@@H]4O[C@H](CO[C@@H]5O[C@@H](C)[C@H](O)[C@@H](O)[C@H]5O)[C@@H](O)[C@H](O)[C@H]4O)cc3o2)cc1O`, the result in [1] was inactive.

On to `N=c1ccn2c(n1)O[C@H]1[C@H](O)[C@@H](CO)O[C@H]12`, for which the inhibition in experiment [5] (at 0.5 µM) was 89.9% (active); in experiment [5] (setting [11]), 84%; in [5] (setting [12]) it was 91.1%; in experiment [6] (at 0.5 µM), 1.85% (inactive); in experiment [6] (setting [13]) it was -40.2%; in experiment [6] (setting [14]), -14.8%. The inhibition in experiment [7] (at 0.5 µM) is -10.7% (inactive); in [7] (setting [15]), 6.24%; in [7] (setting [16]), 44.7%; in experiment [8] (setting [17]), 22.3%; in experiment [8] (at 0.5 µM), 7.05% (inactive); in experiment [8] (setting [18]), 41.2%. The results for the inhibition in experiment [9] (at 0.5 µM), in experiment [9] (setting [19]) and in experiment [9] (setting [20]) were 27.9% (inactive), 22.9% and 18.2%, respectively.

On to `C=C1CC[C@@H]2[C@](C)(CO)[C@H](O)CC[C@@]2(C)[C@@H]1C/C=C1/C(=O)OC[C@H]1O`, for which, in experiment [1], the AC50 was 20.9 µM (active).

In the case of `C[C@H](CCC(=O)O)[C@H]1CC[C@H]2[C@@H]3[C@H](O)C[C@@H]4C[C@H](O)CC[C@]4(C)[C@H]3CC[C@]12C`, the outcome in experiment [1] was inactive.

As for `CC(C)(S)[C@@H](N)C(=O)O`, in experiment [1], the call was inactive.

With `COC1=C(OC)C(=O)C(C/C=C(\C)CC/C=C(\C)CC/C=C(\C)CC/C=C(\C)CC/C=C(\C)CC/C=C(\C)CC/C=C(\C)CC/C=C(\C)CC/C=C(\C)CCC=C(C)C)=C(C)C1=O`, in experiment [10], the SSMD came out at 2.18, the cell count worked out at 7460 and the plate-normalised HSF1 focus index was 1.08 (inactive).

For `CCC[C@@H]1C[C@@H](C(=O)N[C@@H]([C@H]2O[C@H](SC)[C@H](O)[C@@H](O)[C@H]2O)[C@H](C)Cl)N(C)C1`, the call in experiment [1] was inactive.

Take `COc1cc([C@@H]2c3cc4c(cc3[C@@H](O[C@@H]3O[C@@H]5CO[C@@H](c6cccs6)O[C@H]5[C@H](O)[C@H]3O)[C@H]3COC(=O)[C@H]23)OCO4)cc(OC)c1O`: the inhibition in [5] (at 0.5 µM) is 96.4% (active) and 98.5% (active); in experiment [5] (setting [11]), 94.6% and 97.5%; in experiment [5] (setting [12]), 96.6% and 99.1%; in [6] (at 0.5 µM) it was 18.6% (inactive) and 46.3% (inactive); in [6] (setting [13]), -23.8% and 2.23%; in experiment [6] (setting [14]), -2.66% and 12.3%. Also, the inhibition in experiment [7] (at 0.5 µM) is -16.4% (inactive) and -13.1% (inactive); in experiment [7] (setting [15]), -12.1% and -0.448%; in experiment [7] (setting [16]), -6.88% and 18.4%; in [8] (setting [17]) it was 94.5% and 109%; in [8] (at 0.5 µM), 16.2% (inactive) and 36.5% (inactive); in experiment [8] (setting [18]), 117% and 124%. The inhibition in experiment [9] (at 0.5 µM) was 47.8% (inactive) and 52.6% (inactive); in experiment [9] (setting [19]) it was 42.5% and 54.3%; in experiment [9] (setting [20]), 28% and 33.1%.

Turning to `Nc1ccn([C@@H]2O[C@H](CO)[C@@H](O)[C@H]2O)c(=O)n1`, the compound was called inactive in [1].

For the compound `C[C@H]1O[C@@H](O[C@H]2[C@@H](O)C[C@H](O[C@H]3[C@@H](O)C[C@H](O[C@H]4CC[C@@]5(C)[C@H](CC[C@@H]6[C@@H]5C[C@@H](O)[C@]5(C)[C@@H](C7=CC(=O)OC7)CC[C@]65O)C4)O[C@@H]3C)O[C@@H]2C)C[C@H](O)[C@@H]1O`, the fluorescence slope change in [4] is 24.1% (inactive). Also, the AC50 in [1] is 0.132 µM (active).

Consider `CCC(=O)NCC[C@@H]1CCc2ccc3c(c21)CCO3`, for which the result in experiment [1] was inactive.

Regarding `COc1cc([C@@H]2c3cc4c(cc3[C@H](O)[C@H]3COC(=O)[C@@H]23)OCO4)cc(OC)c1OC`, in experiment [1], the AC50 was 2.63 µM (active).

Source of the values: PubChem BioAssay.
